Assay outcomes from PubChem.
A selection: hits, their analogues and other compounds. The true share with any hit is near 3.2%.
Rce1 inhib = inhibitors of yeast Ras-converting enzyme. yeast membranes, quenched prenylated peptide cleavage fluorescence. calls only. 290,000 compounds, 0.27% hits;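 active = fall in fluorescence gain of 50% or more versus controls, with final raw signal at or below 3038400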;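 note: plate controls were neutral control wells for no effect and wells lacking membranes for full effect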
CHT inh = inhibitors of human choline transporter CHT | Q9GZV3 | CHT-expressing cells, membrane potential dye, choline response; hits give low values | B-score at 10 µM | 310,000 compounds, 0.86% hits | AID 488975;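 active = B-score over 3 SD under the library average, and starting fluorescence ratio not unusually high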;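 note: choline stimulus applied at its EC90 after an EC20 pre-addition; B-score computed on integrated fluorescence ratio after choline addition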
Target sequence (Q9GZV3 whole entry, looked up): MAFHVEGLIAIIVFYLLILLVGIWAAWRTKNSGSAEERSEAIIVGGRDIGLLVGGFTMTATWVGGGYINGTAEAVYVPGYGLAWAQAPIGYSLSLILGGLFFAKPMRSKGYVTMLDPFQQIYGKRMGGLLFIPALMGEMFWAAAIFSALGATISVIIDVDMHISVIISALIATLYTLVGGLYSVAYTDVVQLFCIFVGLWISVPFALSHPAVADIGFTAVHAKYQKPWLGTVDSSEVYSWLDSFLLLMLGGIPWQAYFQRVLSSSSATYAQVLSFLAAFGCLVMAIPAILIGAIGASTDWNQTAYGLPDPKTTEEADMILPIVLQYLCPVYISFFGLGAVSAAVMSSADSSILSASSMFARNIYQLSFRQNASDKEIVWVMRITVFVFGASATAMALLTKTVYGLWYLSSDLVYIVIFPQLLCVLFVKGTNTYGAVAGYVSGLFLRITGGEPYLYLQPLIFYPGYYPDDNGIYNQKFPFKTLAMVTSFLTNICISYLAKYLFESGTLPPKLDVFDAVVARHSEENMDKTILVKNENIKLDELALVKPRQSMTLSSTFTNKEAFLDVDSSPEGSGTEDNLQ
CHT allo act = allosteric activators of human choline transporter CHT; 310,000 compounds, 0.49% hits; B-score at 10 µM; AID 488977; Q9GZV3; CHT-expressing cells, membrane potential dye, choline EC20; hits give high values; LV-AA mutant CHT in HEK293 cells;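 active = initial fluorescence not abnormally high and integrated response B-score, plate-corrected, over 3 SD above library mean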
TMEM16A inh = mouse TMEM16A channel inhibition, primary screen; Q8BHY3; HEK293 TMEM16A/YFP iodide influx fluorescence, ionomycin; normalized B-score (activity score, 25-100; higher = stronger inhibition) at 10 µM; 310,000 compounds, 1.2% hits; AID 588511;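 active = ratio plate-corrected score three or more library SD toward inhibition, starting fluorescence score within five deviations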;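 note: score derived from kinetic fluorescence span divided by baseline fluorescence per well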
Kir21 inh = inhibitors of mouse Kir2.1 inward-rectifier potassium channel; P35561; HEK293-Kir2.1, FluxOR thallium flux fluorescence; hits give low values; B-score at 10 µM; 310,000 compounds, 0.85% hits;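 active = fluorescence ratio B-score at or below minus 3 SD of library scores, with starting-brightness B-score within 2 SD, cut at about -4.2 in these data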;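 note: channel flux triggered by added potassium and thallium sulfate stimulus; B-score of peak minus minimum fluorescence over baseline after thallium stimulus; more negative B-score means stronger Kir2.1 block with less thallium influx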
ANO1 activ = activators or potentiators of mouse TMEM16A chloride channel; B-score at 10 µM; AID 623877; HEK293 TMEM16A/YFP-H148Q/I152L, iodide quench fluorescence; hits give low values; 340,000 compounds, 0.3% hits;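 active = fluorescence-ratio B-score plate-corrected deviation score at least 3 library SD below zero, with starting fluorescence score within 5 deviations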;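 note: channel opened by trigger with iodide after compound preincubation; score built on the fluorescence ratio of max minus min over baseline; more negative score means more quench and so TMEM16A activation or potentiation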
* = called active by the depositor; i = inactive; · = no result shown; + = active, no number.

SMILES	Rce1 inhib	CHT inh	CHT allo act	TMEM16A inh	Kir21 inh	ANO1 activ
COc1ccccc1N1CCN(C2CCCCC2NS(=O)(=O)c2ccc(Cl)cc2)CC1 (stereo not drawn)	i	i	i	i	-0.53	-33*
C=CCOc1ccc(C2C(C(=O)c3ccco3)=C(O)C(=O)N2c2nnc(C)s2)cc1 (stereo not drawn)	i	i	i	i	-1.5	-8.9*
CCOc1ccc(NC(=O)CN(C)C(=O)CC(NC(=O)c2ccccc2)c2ccccc2)cc1OCC (stereo not drawn)	i	i	i	i	0.58	-4.9*
COc1ccc(C[C@H]2CN3C(=NC[C@@H]3C(C)C)N2CCNC(=O)c2ccc(C)c(Br)c2)cc1	i	i	i	i	-6.5*	i
CC(C)c1ccccc1NC(=O)CNC(C)c1ccc(F)cc1 (stereo not drawn)	i	i	i	i	-5.5*	i
CC(=O)N(Cc1c(C#N)c2ccccc2n1C)c1ccccc1	i	i	i	i	-4.6	i
Cc1ccc(NS(=O)(=O)c2ccc(Cl)nc2)c(C)c1	·	·	·	·	·	i
CN(C)C(=S)NCc1ccccc1	i	i	i	i	-0.25	i
Cc1cccc(NS(=O)(=O)c2nnc(NC(=O)c3ccc(Cl)cc3)s2)c1	i	i	i	i	-1.8	i
CCOc1cc(/C=N/n2cnnc2)ccc1OS(=O)(=O)c1ccc(C)cc1	i	i	i	i	-5.5*	i
CC1CN(S(=O)(=O)c2cccc(C(=O)NCc3ccco3)c2)CC(C)O1 (stereo not drawn)	·	·	·	·	·	i
O=C(O)C1Sc2[nH]c(=O)sc2C2c3ccc(O)cc3OC(=O)C12 (stereo not drawn)	+	i	i	i	-1.5	i
O=C(O)CC(c1ccc(F)cc1F)N1Cc2ccccc2C1=O (stereo not drawn)	i	i	i	i	0.04	·
Cc1ccc(/C=N/NC(=O)c2n[nH]c3c2CCCC3)cc1	i	i	i	i	2.1	i
COc1ccc(C(CCNCc2ccc(OC(C)C)cc2)C(C)C)cc1 (stereo not drawn)	i	i	i	i	-4.5*	i
COc1ccccc1NC(=S)NNC(=O)c1ccncc1	·	i	i	i	1.8	i
CCC(C(=O)Nc1cccc(C(F)(F)F)c1)c1ccccc1 (stereo not drawn)	i	i	i	i	0.18	-6.6*
O=Cc1ccnc(-c2ccc(OC(=O)c3ccco3)cc2)n1	i	i	i	i	-5.4*	i
NC(=O)c1nsc(C(=O)N(Cc2ccccc2Cl)C(C(=O)NCC2CCCO2)c2ccc(O)cc2)c1N (stereo not drawn)	i	·	·	·	0.41	i
Cc1nc(-c2ccc(Cl)cc2)sc1C1(C)CC(c2ccccc2Br)=NO1 (stereo not drawn)	+	i	i	i	-1.1	i
O=C(CNS(=O)(=O)c1c(Cl)cccc1Cl)N1CCCCCC1	i	i	i	i	-4.6*	i
C/C(CS(=O)(=O)c1ccc(Cl)c(Cl)c1)=N/NC(N)=S	·	i	i	i	-1.6	-8.5*
C#CCNC(=O)C1=C[C@@H](c2ccc(Br)cc2)C[C@@H](OCc2ccc(CO)cc2)O1	i	i	i	i	-0.36	i
CC(=O)Nc1ccc(S(=O)(=O)Oc2ccc3c(c2)C(C)=CC(C)(C)N3)cc1	i	i	i	25*	-0.03	·
O=C(O)CCc1ccc(-c2cccs2)n1Cc1ccco1	+	i	i	i	-1.4	i
SMILES	Rce1 inhib	CHT inh	CHT allo act	TMEM16A inh	Kir21 inh	ANO1 activ
CCCCN1CC(=O)N2[C@H](c3ccc(Cl)cc3)[C@@H]3C(=O)N(CC)C(=O)[C@@H]3[C@]2(C)C1=O	i	i	i	i	-0.68	i
CC1(C)NC(=O)N(CC(=O)O)C1=O	i	i	i	i	0.54	i
CCCc1nnc(SCC(=O)NC2CC2)n1C	i	i	i	i	-1	i
COc1ccc(Cc2nc3ccc(C(=O)N4CCCC4)cc3o2)cc1	+	i	i	i	1.6	i
O=S(=O)(Nc1ccc2oc(-c3ccccc3)nc2c1)c1ccccc1	i	i	i	i	-0.63	i
CCC1=NN(C(=O)C(=O)Nc2ccc(Br)cc2)C(O)(C(F)(F)F)C1 (stereo not drawn)	·	i	i	i	0.86	i
O=C(Cn1nc(-c2ccccc2)ccc1=O)NCC1CCCO1 (stereo not drawn)	i	i	i	i	2.3	i
CCN1C(=O)[C@H]2[C@@H](c3ccc(-c4cccc(Cl)c4)cc3)N[C@@](C)(C(=O)OC)[C@H]2C1=O	i	i	i	i	0	i
CCOC(=O)C1CCN(C(=O)c2[nH]c3ccc(OC)cc3c2C)CC1	i	i	i	i	0.51	i
CC(C(Sc1ccccc1N)c1ccccc1)[N+](=O)[O-] (stereo not drawn)	i	i	i	i	-7.2*	i
Cc1ccc(CNC(=O)c2cc(-c3ccccc3)nn2CC2CC(c3cccc([N+](=O)[O-])c3)=NO2)cc1 (stereo not drawn)	+	i	i	i	1.5	i
COc1ccc(-c2c[n+]3c4n2CCCCC4=C(c2ccc(Br)cc2)C3)cc1	+	i	i	i	0.49	i
Cc1cc(/C=N/n2cnnc2)c(C)n1-c1ccc(OCc2ccccc2F)cc1	i	i	i	i	1.2	i
Cc1cc(Cl)c(OCCOCCN2CCN(C)CC2)c(Br)c1	i	i	i	i	-0.05	i
c1cn(CCCNc2ncnc3nc[nH]c23)cn1	i	i	i	i	-0.39	i
Cc1ccc2c(ccc[n+]2CC(=O)c2ccccc2)c1	i	i	i	i	1.2	i
CC1(c2ccc(OC(F)F)cc2)NC(=O)N(CC(=O)Nc2ccccc2)C1=O (stereo not drawn)	i	i	i	i	2.4	-10*
Cc1cc(OC(=O)c2ccccc2C)c([N+](=O)[O-])c(=O)[nH]1	i	i	i	i	-0.5	i
CCOc1ccc(C(=O)OCC(=O)N(Cc2ccccc2)Cc2ccccc2)cc1OC	·	·	·	·	·	i
CC(C)OP(=O)(OC(C)C)C(O)c1cccc([N+](=O)[O-])c1 (stereo not drawn)	i	i	i	i	0.79	i
N#CC1=C(SCC(=O)Nc2cccc3cccnc23)NC(=O)C(C#N)C12CCCCC2 (stereo not drawn)	i	i	i	100*	2.6	i
OC(CNCCc1ccc(C(F)(F)F)cc1)COc1cccc2ccccc12 (stereo not drawn)	i	i	i	i	-8*	i
